Test results published in PubChem BioAssay (NCI).
This is part of a sample that, as a whole, favours compounds with a hit. Of some 83,000 tested, about 20% had one in any assay.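 Single-concentration screen, 48 h exposure, 96-well plates. Endpoint: percent growth. Below 10 = active.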 Active and inactive are the calls of the source.

Tests used:
Assay in all cases: NCI-60 one-dose screen, 48 h (100 = growth as untreated, 0 = no growth, -100 = all killed)
Settings in all cases: 10 µM unless noted
NCI-H23 lung = tested on: NCI-H23 lung
NCI-H226 lung = tested on: NCI-H226 lung
NCI-H322M lung = tested on: NCI-H322M lung
HOP-62 NSCLC = tested on: HOP-62 NSCLC
NCI-H460 lung = tested on: NCI-H460 lung
HOP-92 NSCLC = tested on: HOP-92 NSCLC
NCI-H522 lung = tested on: NCI-H522 lung
A549/ATCC NSCLC = tested on: A549/ATCC NSCLC
786-0 renal = tested on: 786-0 renal
COLO 205 colon = tested on: COLO 205 colon
DU-145 prostate = tested on: DU-145 prostate
MALME-3M melanoma = tested on: MALME-3M melanoma
MDA-MB-231 breast = tested on: MDA-MB-231 breast
RXF 393 renal = tested on: RXF 393 renal
SF-268 CNS = tested on: SF-268 CNS
SF-295 CNS = tested on: SF-295 CNS
SF-539 CNS = tested on: SF-539 CNS
UACC-257 melanoma = tested on: UACC-257 melanoma
M14 melanoma = tested on: M14 melanoma

Measured: growth

COc1ccc(CN2c3ccccc3Oc3ccccc32)cc1O
inactive: NCI-H23 lung 33.8% | NCI-H226 lung 93.9% | NCI-H322M lung 56.3% | HOP-62 NSCLC 42.1% | NCI-H460 lung 13.3% | HOP-92 NSCLC 32.8% | A549/ATCC NSCLC 37.6% | 786-0 renal 43.2% | COLO 205 colon 91.3% | DU-145 prostate 36.8% | MALME-3M melanoma 45.1% | MDA-MB-231 breast 56.6% | RXF 393 renal 50.1% | SF-268 CNS 57.4% | SF-295 CNS 14.5% | SF-539 CNS 16.3% | UACC-257 melanoma 39.1% | M14 melanoma 18%
active: NCI-H522 lung -33.2%

COc1ccc(CN2c3ccccc3Sc3ccccc32)c(C(F)(F)F)c1
active: NCI-H460 lung 9.92% | NCI-H522 lung -46.3% | COLO 205 colon -29.1% | RXF 393 renal -9.74% | SF-295 CNS 2.22% | SF-539 CNS -12.4% | M14 melanoma 7.59%
inactive: NCI-H23 lung 43.9% | NCI-H226 lung 57.7% | NCI-H322M lung 49.1% | HOP-62 NSCLC 41% | HOP-92 NSCLC 39.4% | A549/ATCC NSCLC 33.2% | 786-0 renal 41.9% | DU-145 prostate 21% | MALME-3M melanoma 92.7% | MDA-MB-231 breast 40.6% | SF-268 CNS 56.4% | UACC-257 melanoma 53.9%

CCc1nc(N)nc(N)c1C#CC(C)c1ccc(-c2ccncc2)cc1Cl (configuration not stated)
inactive: NCI-H23 lung 16.2% | NCI-H226 lung 57.4% | NCI-H322M lung 38.4% | HOP-62 NSCLC 10.3% | 786-0 renal 18.3% | COLO 205 colon 12.3% | DU-145 prostate 21.1% | MALME-3M melanoma 39.6% | MDA-MB-231 breast 43.3% | RXF 393 renal 32.9% | SF-268 CNS 16.6% | SF-295 CNS 10.1% | UACC-257 melanoma 31.9%
active: NCI-H460 lung 5.02% | HOP-92 NSCLC 6.88% | NCI-H522 lung -9.46% | A549/ATCC NSCLC 9.61% | SF-539 CNS 4.42% | M14 melanoma 1.01%

O=C(Cc1ccc(/C=C/C(=O)c2ncc[nH]2)cc1)Nc1ccc(F)cc1
active: NCI-H460 lung 1.46% | SF-539 CNS -21.7%
inactive: NCI-H23 lung 24.2% | NCI-H226 lung 61.3% | NCI-H322M lung 33.3% | HOP-62 NSCLC 20.5% | HOP-92 NSCLC 69.7% | NCI-H522 lung 22.2% | A549/ATCC NSCLC 25.6% | 786-0 renal 23.7% | COLO 205 colon 20.5% | DU-145 prostate 15.9% | MALME-3M melanoma 96.6% | MDA-MB-231 breast 22.6% | RXF 393 renal 19.3% | SF-268 CNS 27.7% | SF-295 CNS 33.1% | UACC-257 melanoma 92.1% | M14 melanoma 54.9%

CC[N+](CC)=c1sc2c(s1)C(c1ccc(Cl)cc1)Oc1ccc(Cl)cc1-2 (configuration not stated)
inactive: NCI-H226 lung 52.1% | NCI-H322M lung 16.8% | HOP-62 NSCLC 12.4% | 786-0 renal 30.7% | DU-145 prostate 24.4% | RXF 393 renal 10.7% | SF-268 CNS 24% | M14 melanoma 17.3%
active: NCI-H23 lung 6.45% | NCI-H460 lung -29.6% | HOP-92 NSCLC -18% | NCI-H522 lung -12.9% | A549/ATCC NSCLC 7.61% | COLO 205 colon -69.6% | MALME-3M melanoma -9.37% | MDA-MB-231 breast -38% | SF-295 CNS 2.98% | SF-539 CNS -22.1% | UACC-257 melanoma -7.21%

CSc1ccc(SC2c3ccc(C)cc3Oc3nc(N)c(C#N)c(N)c32)cc1 (configuration not stated)
active: NCI-H23 lung -74.2% | NCI-H226 lung -88.7% | NCI-H322M lung -20.9% | HOP-62 NSCLC -27.8% | NCI-H460 lung -72.5% | HOP-92 NSCLC -67.6% | NCI-H522 lung -91.1% | A549/ATCC NSCLC 0.603% | 786-0 renal -96.6% | COLO 205 colon -76.7% | DU-145 prostate -88.7% | MALME-3M melanoma -94% | MDA-MB-231 breast -90.5% | RXF 393 renal -70.2% | SF-268 CNS -26.1% | SF-539 CNS -86.7% | UACC-257 melanoma -76.3% | M14 melanoma -81.6%
inactive: SF-295 CNS 15.3%

CCOc1ccc(C(C)=O)cc1NC(=O)c1cccc(-c2nnn(CC)n2)c1
inactive: NCI-H23 lung 42.6% | NCI-H226 lung 59% | NCI-H322M lung 49.1% | HOP-62 NSCLC 36.8% | NCI-H460 lung 12.1% | HOP-92 NSCLC 42.5% | A549/ATCC NSCLC 45% | 786-0 renal 35.5% | DU-145 prostate 16.7% | MALME-3M melanoma 47.2% | MDA-MB-231 breast 47.9% | SF-268 CNS 59% | UACC-257 melanoma 57.1%
active: NCI-H522 lung -38.3% | COLO 205 colon -3.73% | RXF 393 renal -1.89% | SF-295 CNS 7.49% | SF-539 CNS -16.7% | M14 melanoma 9.12%

CN1CCN(c2nc(NCCCCNc3ccnc4cc(Cl)ccc34)c3ccccc3n2)CC1
inactive: NCI-H23 lung 82.8% | NCI-H226 lung 98.7% | NCI-H322M lung 84.9% | HOP-62 NSCLC 76.5% | NCI-H460 lung 68.1% | HOP-92 NSCLC 54.8% | NCI-H522 lung 39.8% | A549/ATCC NSCLC 49.3% | 786-0 renal 74.9% | DU-145 prostate 75.7% | SF-268 CNS 64.9% | SF-295 CNS 80%
active: COLO 205 colon -2.21% | MALME-3M melanoma -53.5% | MDA-MB-231 breast -5.35% | RXF 393 renal 9.29% | SF-539 CNS -73.7% | UACC-257 melanoma -32.4% | M14 melanoma -75.9%
